Screening data (PubChem)
Shown are actives, neighbours in structure and some others; about 4% of the full set was active somewhere.
D1 PAM – human D1 dopamine receptor positive modulation; P21728; HEK293 TREx D1 cells, calcium flux, dopamine EC20 potentiation; potentiation, % at 10 µM; 360,000 compounds, 0.036% hits; in the data active means potentiation above about 30%
Target sequence (P21728 whole entry, looked up): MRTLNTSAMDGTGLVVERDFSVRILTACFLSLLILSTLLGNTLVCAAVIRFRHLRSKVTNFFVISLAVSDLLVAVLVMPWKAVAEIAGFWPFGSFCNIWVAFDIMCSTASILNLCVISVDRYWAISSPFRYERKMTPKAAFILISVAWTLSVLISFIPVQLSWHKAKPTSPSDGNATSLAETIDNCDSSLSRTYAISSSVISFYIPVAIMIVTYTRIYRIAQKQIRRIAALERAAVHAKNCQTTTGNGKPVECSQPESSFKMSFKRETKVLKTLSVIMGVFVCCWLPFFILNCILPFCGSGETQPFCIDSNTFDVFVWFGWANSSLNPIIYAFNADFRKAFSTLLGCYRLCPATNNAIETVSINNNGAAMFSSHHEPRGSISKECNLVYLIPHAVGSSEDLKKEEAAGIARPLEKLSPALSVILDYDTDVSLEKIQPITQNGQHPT
Glioma ERSR ind – ER stress response induction in glioma. 420,000 compounds, 0.02% hits. AID 602332. U87-MG GRP78 promoter luciferase reporter, 16 h. Potency, µM, hits mostly activators; further: series mostly up to about 76 µM; nearly all actives have a fitted effect of over 35% in size
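ERSR induction read as luciferase luminescence (Bright-Glo, 10 min at room temperature) in stably transfected human U87-MG glioma cells exposed to compounds for 16 h, using GRP78 as sensor.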
TRHR enhancer-1 – allosterically enhances the human TRH receptor | TRHR cells, fluo-8 calcium fluorescence, EC20 TRH enhancement | enhancement, % at 2 µM | 360,000 compounds, 0.66% hits | AID 493056; in the data active means enhancement above about 30%
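Enhancer read-out: after compound pinning and an initial kinetic agonist-mode read, an EC20 of TRH (10 nM final) was injected and fluo-8 calcium signal (Ex 480/Em 530) followed at 1 s/cycle for 100 cycles in TRHR-expressing cells.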
D1 agonist – activates the human D1 dopamine receptor; activation, % at 2 µM; 360,000 compounds, 1% hits; P21728; HEK293 T-REx D1 cells, calcium flux, agonist mode; in the data active means activation above about 30%
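Agonism was scored from calcium flux recorded over 180 s (1 read/s) after pintool compound addition, following a 10-cycle baseline. Cells were inducible force-coupled HEK293 TREx D1, plated overnight at 30 C and loaded with no-wash calcium dye.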
D1 antag – human D1 dopamine receptor antagonism | AID 504652 | HEK293 TREx D1 cells, calcium flux, dopamine EC80; active compounds read low | P21728 | activity change, negative = inhibition, % at 10 µM | 360,000 compounds, 3.2% hits; in the data active means activity change below about -30%
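Compound effects on dopamine-evoked calcium signalling were measured in tetracycline-induced HEK293 Trex D1 cells. Dopamine at EC80 followed a 180 s compound pre-read, and fluorescence was tracked kinetically for 180 s more.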
TRHR agonist-1 – activates the human TRH receptor; P34981; TRHR cells, calcium flux fluo-8, FDSS agonist mode; activation, % at 2 µM; 360,000 compounds, 0.18% hits; AID 493084; in the data active means activation above about 30%
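In this calcium-flux screen, cells bearing human TRHR are dye-loaded with fluo-8, baselined for 10 cycles, then exposed to library compounds; positive kinetic calcium responses during the agonist phase mark hits, with TRH as control.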
TRHR enhancer-2 – confirmation of human TRH receptor allosteric enhancers; shares compounds with TRHR enhancer-1; TRH receptor cell assay, enhancer confirmation qHTS; activity change, negative = inhibition, % at 46.1 µM; 970 tested, under 10 active; AID 493076;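 further: compound effect scored on response to added TRH at EC20 of 10 nM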
TRHR agonist-2 – human TRH receptor agonism confirmation; AID 493078; TRHR-expressing cells, agonist activation read-out; shares compounds with TRHR enhancer-1; 970 compounds, 8% hits; Potency, µM (titrated, usually from 46.1 µM), hits mostly activators; further: nearly all actives have a fitted effect of over 75% in size
Numbers stand for hits; n = inactive; u = inconclusive; x = not tested or not shown. Unless noted, the call rests on the fitted dose curve; in most records, active means well fitted curve in the direction sought with a large enough effect; inconclusive means small, poorly fitted or top-dose-only effect, or another doubt; inactive means no such curve, though single readings can be large; an effect the other way counts as inactive or inconclusive.

SMILES	D1 PAM	Glioma ERSR ind	TRHR enhancer-1	D1 agonist	D1 antag	TRHR agonist-1	TRHR enhancer-2	TRHR agonist-2
CCCCCn1c(N)c(C(=O)NCCN2CCOCC2)c2nc3ccccc3nc21	n	n	n	n	n	n	x	x
O=C(Oc1ccccc1)N1CCC2(CCCN(Cc3ccccc3)C2)CC1	x	n	x	x	x	x	x	x
CC(Cc1ccccc1)N1C(=O)c2ccccc2C1=O (stereo not given)	n	n	54.9	n	n	n	n	n
CCOP(=S)(OCC)Oc1ccc(Cl)cc1Cl	x	n	x	x	x	x	x	x
O=C1NC(=O)N(c2cccc(Cl)c2)C(=O)/C1=C\c1ccc(Sc2nc3ccccc3[nH]2)o1	n	n	n	63.5	n	47.2	n	u
O=C(CN1CC=C(c2ccccc2)CC1)NC(=O)NCc1ccccc1	n	n	61.6	n	n	n	u	n
O=C1NC(=O)N(c2ccccc2)C(=O)/C1=C/c1ccc(Sc2ccccc2)o1	n	n	n	n	n	n	x	x
CCC1(C)OC(c2ccccc2)=C/C(=C/C=C2C(=O)NC(=O)NC2=O)O1 (stereo not given)	n	n	n	108.1	n	41.1	n	u
C#Cc1cccc2c1c(C(=O)c1ccc(Cn3c(C)nc4cnccc43)c(F)c1)cn2C(=O)N(C)C	x	n	x	x	x	x	x	x
Cc1ccccc1-c1nc(CS(=O)CC(=O)N2CCC3(CC2)OCCO3)c(C)o1 (stereo not given)	n	n	41.6	n	n	n	n	n
O=C(NCCN1CCOCC1)c1ccc(Cl)nc1	n	n	n	n	n	74.9	n	n
